A selection: hits, their analogues and other compounds. The true share with any hit is near 4.7%.
CCHF vOTU inh: CCHFV vOTU protease inhibition; Pep-AMC fluorescence; inhibition, % at 11.5 µM; hit rate 0.55% among 370,000; AID 651958; also: 0% = vehicle wells with enzyme and 100% = no enzyme wells
GDH-TPI counter: inhibits GDH-TPI coupling enzymes, artifact for Mtb FBA screen | GDH-TPI coupled enzyme counterscreen, NADH absorbance | hit rate 1.2% among 360,000 | inhibition, % at 4.8 µM;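 also: 0% = DMSO wells and 100% = wells lacking the enzyme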
SARS 3CLpro inh: SARS-CoV 3CLpro protease inhibition. P0C6X7. recombinant SARS-CoV 3CLpro, quenched FRET peptide cleavage. inhibition, % at 6 µM. hit rate 0.14% among 290,000. AID 1706; in the data active = inhibition above about 12%
FBA Mtb inh: inhibitors of M. tuberculosis fructose-bisphosphate aldolase; P9WQA3; inhibition, % at 1 µM; purified M. tuberculosis FBA, fluorescence read-out; AID 588726; hit rate 2.3% among 360,000; in the data active = inhibition above about 27%;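 also: 0% = vehicle and 100% = reference inhibitor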
VHR inh abs: blocks human VHR1 dual specificity phosphatase | AID 1654 | inhibition, % at 13.3 µM | hit rate 0.52% among 290,000 | recombinant VHR phosphatase, pNPP absorbance; in the data active = inhibition above about 50%
RecA intein inh: blocks M. tuberculosis RecA intein splicing; P9WHJ3; cell-free RecA intein splicing, fluorescence; inhibition, % (concentration not given with the values); hit rate 0.75% among 290,000; AID 2221; in the data active = inhibition above about 30%;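 also: 0% = vehicle wells and 100% = reference inhibitor control wells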
Target sequence (P9WHJ3 whole entry, looked up): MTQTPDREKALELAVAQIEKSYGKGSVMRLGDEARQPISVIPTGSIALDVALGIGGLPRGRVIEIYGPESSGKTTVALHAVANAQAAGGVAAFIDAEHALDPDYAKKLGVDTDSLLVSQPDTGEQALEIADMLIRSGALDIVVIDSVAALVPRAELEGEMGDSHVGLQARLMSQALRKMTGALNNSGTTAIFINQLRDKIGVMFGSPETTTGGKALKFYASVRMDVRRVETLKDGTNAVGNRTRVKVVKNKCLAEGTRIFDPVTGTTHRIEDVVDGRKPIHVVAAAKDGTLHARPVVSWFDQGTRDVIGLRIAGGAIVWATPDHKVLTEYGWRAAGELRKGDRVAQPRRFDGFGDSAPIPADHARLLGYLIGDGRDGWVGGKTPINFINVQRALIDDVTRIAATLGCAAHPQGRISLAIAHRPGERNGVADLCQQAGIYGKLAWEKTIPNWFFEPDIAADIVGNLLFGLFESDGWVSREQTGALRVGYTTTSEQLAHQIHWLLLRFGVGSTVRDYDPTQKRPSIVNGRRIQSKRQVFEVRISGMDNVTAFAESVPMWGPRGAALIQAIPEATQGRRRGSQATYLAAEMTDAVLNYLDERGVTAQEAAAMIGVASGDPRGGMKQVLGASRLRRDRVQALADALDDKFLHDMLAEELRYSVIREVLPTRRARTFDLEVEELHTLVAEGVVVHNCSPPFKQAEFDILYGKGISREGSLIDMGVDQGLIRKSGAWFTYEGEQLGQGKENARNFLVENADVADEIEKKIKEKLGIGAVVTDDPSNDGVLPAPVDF
GFP chromophore: counter-screen: blocks GFP chromophore formation; EC50, µM; hit rate 83% among 2,100; shares compounds with RecA intein inh; cell-free GFP chromophore formation, fluorescence; call rule not given here
* hit, by the source's call; · = no result shown; + = active, no number. Rule as the data show it, unless noted: active = inhibition above about 30%; inactive = the rest.

SMILES	CCHF vOTU inh	GDH-TPI counter	SARS 3CLpro inh	FBA Mtb inh	VHR inh abs	RecA intein inh	GFP chromophore
CCOC(=O)N1C(=O)[C@@](c2ccc(Cl)cc2)(C(C)C)N1C(=O)OCC	-1	0	3	1	29	49*	33*
COc1cc(NCCCCCCCN)c2ncccc2c1	·	3	5	-1	4	72*	5.2*
Cc1[nH]nc(SCC(=O)NC2CCCC2)c1[N+](=O)[O-]	-5	-1	0	-2	1	-3	·
Cc1noc(NS(=O)(=O)c2ccc(NC(=O)c3ccccc3NS(=O)(=O)c3ccc(F)cc3)cc2)c1C	9	3	·	12	·	·	·
CN1C(=O)/C(=C/c2ccc(-c3ccccc3[N+](=O)[O-])o2)SC1=Nc1ccc(Cl)c(C(=O)O)c1	10	29	9	-6	19	45*	23*
CCOC(=O)N1C(=O)[C@](c2ccc(Cl)cc2)(C(C)C)N1C(=O)OCC	4	4	-1	-1	-2	34*	3.5*
O=C(COC(=O)c1cc(S(=O)(=O)N2CCOCC2)ccc1F)Nc1ccccc1C(F)(F)F	-9	4	·	0	·	·	·
CC(C)C[C@H](NC(=O)N1CCOCC1)C(=O)N1CCC[C@H]1C(=O)NCc1ccccc1	11	·	·	·	·	·	·
CC12CCC(C(=O)Nc3c(Cl)cccc3Cl)(C(Br)C1=O)C2(C)C (stereo unspecified)	-12	7	6	-2	-8	-3	·
CC1(C)CC(=O)C=C(c2ccccc2-c2ccc3c(c2)OCO3)C1=O	0	·	·	·	·	·	·
N#C/C(=C\c1c(N2CCN(c3ccccc3)CC2)nc2ccccn2c1=O)C(N)=O	-38	15	-1	21	20	-22	·
O=C(c1c[nH]c(C(=O)C(Cl)(Cl)Cl)c1)c1ccccc1Cl	8	-8	3	-1	-7	32*	25*
Cc1cc(OC(=O)c2ccccc2)n(CCC#N)n1	11	5	-1	0	23	85*	11*
Cc1ccc(/C=C2\SC(N3CCN(C(c4ccccc4)c4ccccc4)CC3)=NC2=O)o1	7	3	4	1	8	33*	>38
Clc1ccc(-n2nnnc2Sc2ncnc3sccc23)cc1	0	15	5	6	·	39*	10*
Cc1cn2c(N)c(/C=C3\C=Nc4ccccc43)c(=O)nc2s1	-14	0	3	-11	16	·	·
CC(=O)Nc1nnc(/C=C/c2cccc([N+](=O)[O-])c2)s1	5	-4	-2	1	-2	·	·
O=S1(=O)CC2c3ccc(F)cc3CN2CN1C1CCCC1 (stereo unspecified)	12	·	·	·	·	·	·
COc1ccc(CCN2CC(C(=O)NCCc3ccccn3)CCC2=O)cc1 (stereo unspecified)	4	7	-3	1	18	2	·
CC(C)n1c(NCCO)nc2ccccc21	-2	-6	4	-4	15	·	·
CC(=O)NC(=S)c1c(N)n(Cc2ccccc2)c(=O)n(C)c1=O	·	·	-3	·	-1	33*	>38
CCOC(=O)c1c(NC(=S)N2CCOCC2)sc2c1CCN(C(=O)OCC)C2	6	-1	0	1	18	39*	33*
Oc1ccc(N=Cc2ccc(-c3cccs3)s2)cc1	-311	35*	-3	+	6	45*	>38
O=C(O)c1ccc2c3c(ncnc13)-c1ccccc1C2=O	·	·	2	·	28	44*	4.4*
COc1ccc2[nH]c(CN3CCC(CO)(CCOc4ccccc4)CC3)c(C)c2c1	-5	5	6	5	30	40*	>38
SMILES	CCHF vOTU inh	GDH-TPI counter	SARS 3CLpro inh	FBA Mtb inh	VHR inh abs	RecA intein inh	GFP chromophore
CC(C)OC(=O)c1c2nc3ccccc3nc2n2c1[nH]c(=O)c1ccccc12	·	·	7	·	2	-24	·
Cc1sc2ncnc(Sc3nnnn3-c3ccccc3)c2c1C	1	9	-2	27*	-4	34*	18*
CCCCCCCCCCC[N+](C)(C)CC/C=C1/c2ccccc2Sc2ccc(Cl)cc21	·	5	5	-1	22	63*	9.5*
COc1ccc(/C=N/NC(=O)c2ccncc2)c(C(=O)O)c1OC	12	11	1	0	-8	-5	·
C[C@@H]1CCN(C2CC2)S(=O)(=O)c2ccc(N3CCC[C@H]3C)cc2O1	-3	·	·	·	·	·	·
CC1(C)Nc2ccc(O)cc2-c2c1ssc2=S	10	3	1	-4	9	93*	2.4*
CCOc1cc(C(c2c(C)[nH][nH]c2=O)c2c(C)[nH][nH]c2=O)cc(Br)c1OC	0	5	3	4	·	93*	0.49*
CC1=NNC(=O)/C1=C\c1cn(-c2ccccc2)nc1-c1ccccc1	26	9	3	-4	-8	97*	1.8*
O=C(N/N=C/c1ccc(Br)o1)c1cccnc1	-14	16	2	1	-2	-5	·
O=C1CC(c2cccc(O)c2)Oc2ccccc21 (stereo unspecified)	11	10	·	0	·	·	·
CC(C)c1[nH]nc2c1C1(CCN(Cc3ccccc3)CC1)C(C#N)=C(N)O2	3	-9	-8	1	14	68*	21*
COc1ccc(/C=C2/C(=O)N(c3cccc(F)c3)N=C2C)c(OC)c1	-4	16	2	1	18	46*	>38
CCOC(=O)C1CCC2(CC1)C(C#N)=C(N)Oc1n[nH]c(C)c12 (stereo unspecified)	3	-8	-4	0	29	79*	>38
CNc1cc(Cl)c2nonc2c1[N+](=O)[O-]	20	2	-6	-9	17	86*	7.7*
CC1=NN(c2ccc(Cl)c(C(=O)O)c2)C(=O)/C1=C\c1ccc(-c2ccc(C(=O)O)cc2)o1	-21	6	8	2	6	36*	0.81*
N#CC(C#N)=C(C#N)c1ccc(Nc2ccccc2)cc1	-3	8	-1	1	-12	52*	4.6*
O=C(CN1CCCc2ccccc21)N/N=C/c1c(O)ccc2ccccc12	10	4	9	-3	-1	7	·
CSc1nc(-c2ccccc2)nn1C(=O)c1ccc(Cl)cc1	13	4	5	4	-6	57*	>38
COc1ccccc1CNS(=O)(=O)c1ccc2c(c1)NC(=O)C(C)S2 (stereo unspecified)	-6	9	-2	0	-4	-1	·
Cc1cc(C)c2c(N)c(C(=O)NN3CC(=O)N(c4cccc(Cl)c4)CC3=O)sc2n1	-22	3	3	15	21	-10	·
O=C(Cc1ccccc1)NC1(O)C(=O)c2ccccc2C1=O	24	-21	1	-4	17	66*	11*
